CYP2C19 activ: human CYP2C19 activators, primary screen, biochemical, luminescence. 96,000 tested, under 10 active. activation factor at 5 µM. recombinant CYP2C19, luciferin-H EGE luminescence; hits give high values; 0 = fully inhibited enzyme, 1 = untreated enzyme. AID 1025, 2008;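 active means activation factor of at least 2 at 5 µM in the primary screen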;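 further: 0 = wells with 2.5 mM tranylcypromine and 1 = vehicle-only wells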
Target sequence (P33261 whole entry, looked up): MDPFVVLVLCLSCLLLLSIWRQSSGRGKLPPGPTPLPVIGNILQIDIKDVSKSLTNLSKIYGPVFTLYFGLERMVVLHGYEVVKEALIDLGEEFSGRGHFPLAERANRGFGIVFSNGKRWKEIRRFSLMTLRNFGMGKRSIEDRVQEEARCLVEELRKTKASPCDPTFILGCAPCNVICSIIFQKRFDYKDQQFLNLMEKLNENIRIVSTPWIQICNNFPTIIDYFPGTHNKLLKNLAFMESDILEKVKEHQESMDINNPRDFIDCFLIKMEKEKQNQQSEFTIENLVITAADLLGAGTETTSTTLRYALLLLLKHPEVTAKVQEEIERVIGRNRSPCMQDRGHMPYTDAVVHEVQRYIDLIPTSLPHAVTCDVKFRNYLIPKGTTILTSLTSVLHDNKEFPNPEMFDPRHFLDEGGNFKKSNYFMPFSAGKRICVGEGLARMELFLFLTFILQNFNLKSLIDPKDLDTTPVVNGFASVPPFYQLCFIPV
sEH inhibitor: soluble epoxide hydrolase inhibitors, primary screen, biochemical, human sEH | Bifunctional epoxide hydrolase 2 (Homo sapiens), P34913 | recombinant human sEH enzymatic activity assay | inhibition, % at 2 µM | actives 0.34% (n = 91,000) | AID 707, 2007; in the data active means inhibition above about 80%
CYP2C19 inhib: blockers of cytochrome P450 2C19 activity – biochemical, luminescence, ADME assay, primary screen | P33261 | actives 21% (n = 96,000) | AID 778, 2007 | CYP2C19 Supersomes, luciferin-H EGE luminescence, 30 min | inhibition, % at 5 µM;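 active means CYP2C19 inhibition above a set limit at 5 µM in the primary screen, cut at about 50% in these data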;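 further: plate controls were negative control wells for no effect and 2.5 mM tranylcypromine positive control for full effect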
CYP2C9 inh: blockers of cytochrome P450 2C9 activity – biochemical, luminescence, ADME assay, primary screen; P11712; CYP2C9 Supersomes, luciferin-H conversion; inhibition, % at 5 µM; actives 20% (n = 96,000); AID 777, 2007;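 active means blocking of liver enzyme CYP2C9 beyond about 50% at 5 µM, limit read from the data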
CYP2C9 act: human CYP2C9 activators, primary screen, biochemical, luminescence | Cytochrome P450 2C9 (Homo sapiens), P11712 | recombinant CYP2C9, luciferin-H conversion; hits give high values; factor 1 = untreated enzyme, 0 = blocked | activation factor at 5 µM | actives 1.4% (n = 96,000);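 active means activation factor of 2 or more for CYP2C9 at a 5 µM dose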;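 further: 0 = sulfaphenazole-blocked wells and 1 = vehicle-only wells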
sEH activator: soluble epoxide hydrolase activators, primary screen, biochemical, human sEH; Bifunctional epoxide hydrolase 2 (Homo sapiens), P34913; purified human sEH enzymatic activity, activator screen; activation, % at 2 µM; actives 0.04% (n = 91,000); in the data active means activation above about 37%
* marks the source's active call; other numbers are inactive results; nt = no result shown. Most compounds without a hit are left out; they make up all but 27% or so of the library.

SMILES	CYP2C19 activ	sEH inhibitor	CYP2C19 inhib	CYP2C9 inh	CYP2C9 act	sEH activator
O=c1cc(C(F)(F)F)nc(-c2ccccc2)[nH]1	1	-2	0	30	0.7	1
COCCn1c(=O)c2c3c(sc2n(CC(N)=O)c1=O)CCCC3	nt	-3	nt	nt	nt	4
Cc1occc1C(=O)Nc1sc2c(c1C(N)=O)CCC(C(C)(C)C)C2 (stereo not drawn)	0.9	-23	7	58*	0.4	27
O=S(=O)(CCOc1ccccc1)c1nc2ccccc2[nH]1	0.3	5	73*	17	0.8	-7
CN(C1=NC(=O)C(CC(=O)Nc2ccc(Br)cc2)S1)c1ccc(O)cc1 (stereo not drawn)	0.9	17	10	62*	0.4	-16
O=C(NC(=S)Nc1cccc(Cl)c1N1CCCC1)c1ccc(-c2cccc([N+](=O)[O-])c2)o1	1	9	-1	2	1	-10
C/C(N)=C(/C#N)C(=O)COC(=O)CCSc1ccccc1	0.3	-4	68*	36	0.6	2
COCCNC(=O)c1c(N)n(CCCn2ccnc2)c2nc3ccccc3nc12	0.3	2	69*	89*	0.1	-4
CCN(CC)S(=O)(=O)c1ccc2oc(C(=O)NC(C)C)c(C)c2c1	1	nt	-2	26	0.7	nt
COC(=O)c1cnn(-c2nc3c(C)cccc3s2)c1C	1	2	-1	-12	1.1	0
Cc1ccccc1NS(=O)(=O)c1cc(C(=O)Nc2ccccc2-c2ccccc2)ccc1Cl	0.6	14	36	84*	0.2	-14
CCOC(=O)C1C(=O)NC(N2CCc3ccccc32)=NC1c1ccccc1 (stereo not drawn)	0.9	-2	8	-10	1.1	2
O=C(NCc1cccnc1)c1nnc(Cc2ccc(F)cc2)o1	0.2	-2	78*	20	0.8	6
CCOC(=O)C(C)Sc1nc(-c2ccco2)cc(C(F)(F)F)c1C#N (stereo not drawn)	0.9	-1	7	20	0.8	0
O=C(NC1CCCC1)C1C2C=CC(C2)C1C(=O)N1CCOCC1 (stereo not drawn)	0.9	-22	8	8	0.9	20
Cc1cc(C)nc(/N=C(/NC(=O)Nc2cccc(Cl)c2)Nc2ccccc2)n1	1	3	4	20	0.8	-2
Cc1nn(-c2ccccc2)c2sc(C(=O)NNC(=O)COc3ccccc3)cc12	1	-1	2	32	0.7	4
COc1ccc(N(CC(=O)Nc2ccc(OC)c(Cl)c2)S(=O)(=O)c2c(C)noc2C)cc1	1	nt	3	0	1	nt
CC1(C)CC(=O)C2=C(C1)OC(/N=C/N1CCOCC1)=C(C#N)C2c1ccccc1 (stereo not drawn)	0.7	1	31	65*	0.3	-3
CCOc1ccccc1OCCOc1cccc(C(F)(F)F)c1	0.8	-1	20	-35	1.4	5
O=C(CCSCCC(=O)NCc1ccco1)NCc1ccco1	0.8	nt	16	90*	0.1	nt
COc1ccc(C2=NOC(C(=O)N3CCCc4ccccc43)C2)cc1 (stereo not drawn)	0.8	-6	16	-123	2.2*	5
CC/C(=N\NC(=O)CSCc1ccc(Cl)cc1)c1ccc2c(c1)OCCO2	0.2	78	78*	59*	0.4	-78
COC(=O)c1ccccc1NC(=O)CSc1nnc(Cc2ccc(Cl)cc2)o1	0.1	4	91*	82*	0.2	-1
O=S(=O)(Cc1ccccc1)N1CCN(Cc2ccccc2)CC1	0.5	5	53*	-70	1.7	-5
SMILES	CYP2C19 activ	sEH inhibitor	CYP2C19 inhib	CYP2C9 inh	CYP2C9 act	sEH activator
COc1ccc(C2CC(c3ccccc3)n3nnnc3N2)cc1 (stereo not drawn)	0	-2	98*	87*	0.1	-1
COC(=O)[C@H](CCSC)NC(=O)NCc1ccc(S(N)(=O)=O)cc1	1	3	3	10	0.9	-4
O=C(Nc1ccccc1C(=O)O)c1ccc(Cl)c(S(=O)(=O)N2CCOCC2)c1	1.1	nt	-10	75*	0.2	nt
CC(=O)NS(=O)(=O)c1ccc(NC(=O)c2cc(-c3ccc(C)c(C)c3)nc3ccccc23)cc1	0.9	-3	12	16	0.8	3
NC(=O)c1ccccc1OCC(=O)NC12CC3CC(CC(C3)C1)C2	0.9	0	12	-17	1.2	2
CCn1cc(C(=O)N2CC(C)CC(C)C2)c(=O)c2cc(S(=O)(=O)N3CCOCC3)ccc21 (stereo not drawn)	1	8	4	5	0.9	-6
CCC1(CC)Cc2ccccc2C(Nc2c(C)n(C)n(-c3ccccc3)c2=O)=N1	0.9	-19	9	14	0.9	17
COC(=O)c1c(NC(=S)Nc2ccccc2Cl)sc(C)c1C	0.7	13	25	26	0.7	-9
COc1ccc(C(c2nnnn2C(C)(C)C)N2CCN(c3nc4ccccc4s3)CC2)cc1 (stereo not drawn)	0.8	nt	18	63*	0.4	nt
CCOCCn1c(CN2CCN(c3ccc(F)cc3)CC2)nc2c1c(=O)n(C)c(=O)n2C	0.9	nt	9	39	0.6	nt
Cc1cc2ccccc2nc1SCC(=O)N1c2ccccc2CC1C (stereo not drawn)	0.9	-11	13	10	0.9	14
Cc1cccc(N(CC(=O)NCCC2=CCCCC2)S(C)(=O)=O)c1C	0.4	7	56*	95*	0	-7
CC(=O)NCc1ccc(-c2csc(N)n2)s1	1	nt	-2	11	0.9	nt
COc1ccc(N2CCN(C(=O)C3CCCN(S(=O)(=O)c4cccc5cccnc45)C3)CC2)cc1 (stereo not drawn)	0.3	0	65*	-12	1.1	1
CCC(=O)N1CCc2cc(Br)cc(S(=O)(=O)CCC(=O)NCCc3ccccc3)c21	0.7	7	29	72*	0.3	-9
COCc1[nH]nc2c1C(c1c(F)cccc1Cl)C(C#N)=C(N)O2 (stereo not drawn)	0.4	0	58*	44	0.6	0
C=CCc1cc(/C=N/NC(=O)CSc2nnc(CCCc3ccc(OC)cc3)o2)cc(OC)c1O	0.1	21	89*	80*	0.2	-23
O=C(O)c1ccc(COc2cccc(CO)c2)cc1	0.1	-10	86*	31	0.7	9
N#Cc1ccccc1CSc1nc(O)cc(=O)[nH]1	1	-5	0	-10	1.1	2

Source: PubChem
